Source: PubChem BioAssay
A selection: hits, their analogues and other compounds. The true share with any hit is near 10%.
GLS inhibitor = qHTS for Inhibitors of Glutaminase (GLS). Glutaminase kidney isoform, mitochondrial (Homo sapiens), O94925. GLS enzymatic activity, qHTS titration. Potency, µM (series often up to 45.5 µM), for the others: at the highest dose activity change, negative = inhibition, usual class: inhibitors. hit rate 0.21% among 410,000; note: % is set by controls: 0 for no effect and ±100 for the full control effect
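Human kidney-isoform GLS in 45 mM KH2PO4 pH 8.2, 0.02% Tween-20, with compound, started with 1mM L-Glutamine (added stock). Glutamate oxidase/HRP/Amplex red coupled fluorescence read at start and after 30 min at RT.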
G9a block = qHTS Assay for Inhibitors of Histone Lysine Methyltransferase G9a | G9a H3K9 monomethylation, AlphaScreen, 2 h | Potency, µM (series often up to 102 µM), without a hit: at the top dose activity, negative = inhibition, usual class: inhibitors | hit rate 8.8% among 350,000 | AID 504332, 2011; note: % is set by controls: 0 for no effect and ±100 for the full control effect; nearly all actives have a fitted effect of over 75% in size
Target sequence (Q96KQ7 913-1193 limits assumed): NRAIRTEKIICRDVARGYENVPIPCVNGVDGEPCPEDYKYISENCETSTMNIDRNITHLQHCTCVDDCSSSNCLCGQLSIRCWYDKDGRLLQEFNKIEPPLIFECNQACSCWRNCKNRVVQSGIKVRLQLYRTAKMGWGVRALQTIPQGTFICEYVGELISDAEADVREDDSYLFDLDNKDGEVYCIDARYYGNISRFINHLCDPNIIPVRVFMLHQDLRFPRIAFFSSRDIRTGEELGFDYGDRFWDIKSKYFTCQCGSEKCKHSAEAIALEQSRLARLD
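G9a (20 nM) preincubated 15 min RT with compounds, then 500 nM biotinylated H3K9 peptide and 20 uM SAM added; 2 h RT reaction. Monomethyl-H3K9 product detected by AlphaScreen with anti-H3K9me1 antibody, streptavidin donor and anti-rabbit IgG acceptor beads.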
JMJD2A Tudor = qHTS Assay for Inhibitors of JMJD2A-Tudor Domain; Lysine-specific demethylase 4A (Homo sapiens), O75164; AlphaScreen JMJD2A-Tudor / H3K4me3 peptide binding; Potency, µM (titrated, usually from 114 µM), for inactives: top-dose activity change, negative = inhibition, hits mostly inhibitors; hit rate 4.4% among 390,000; AID 504339, 2011; note: % is set by controls: 0 for no effect and ±100 for the full control effect; nearly all actives have a fitted effect of over 50% in size
BAZ2B block = qHTS Assay for Inhibitors of BAZ2B | Bromodomain adjacent to zinc finger domain protein 2B (Homo sapiens), Q9UIF8 | AlphaScreen BAZ2B-H3K14Ac peptide displacement | Potency, µM (titrated, usually from 114 µM), for the others: at the top dose activity change, negative = inhibition, usual class: inhibitors | hit rate 4.4% among 360,000; note: % is set by controls: 0 for no effect and ±100 for the full control effect; nearly all actives have a fitted effect of over 60% in size
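In this displacement format the biotinylated H3(5-23) peptide acetylated at Lys14 serves as ligand at 50 nM, with BAZ2B at 50 nM in PBS pH 7.4 containing 0.01% Tween-20. Donor and acceptor beads are 10 ug/mL final.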
HP1b binding inh = HTS for Inhibitors of HP1-beta Chromodomain Interactions with Methylated Histone Tails; Chromobox protein homolog 1 (Homo sapiens), P83916; AlphaScreen HP1-beta / biotin-H3K9me3 peptide binding; Potency, µM (series often up to 114 µM), inactives show at the top dose activity change, negative = inhibition, hits mostly inhibitors; hit rate 0.56% among 390,000; AID 540317, 2011; note: nearly all actives have a fitted effect of over 70% in size
Target sequence (P83916 whole entry, looked up): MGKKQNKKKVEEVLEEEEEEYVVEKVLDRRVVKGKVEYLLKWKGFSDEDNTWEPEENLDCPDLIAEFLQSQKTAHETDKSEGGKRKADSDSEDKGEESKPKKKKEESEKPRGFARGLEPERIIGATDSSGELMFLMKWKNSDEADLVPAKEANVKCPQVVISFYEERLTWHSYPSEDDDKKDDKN
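AlphaScreen: HP1-beta (50 nM) preformed 30 min with biotin-H3(1-18)K9me3 peptide (50 nM) in PBS pH 7.4, 0.01% Tween-20. Compound added for 30 min at RT, then streptavidin donor/nickel chelate acceptor beads (10 ug/mL) for 30 min.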
* = called active by the depositor; u = inconclusive; x = not tested or not shown; [ ] = remark or other dose. Calls come from the whole dose curve; as a rule, active = well fitted curve in the direction sought with a large enough effect; inconclusive = small, poorly fitted or top-dose-only effect, or another doubt; inactive = no such curve, though single readings can be large; an effect the other way counts as inactive or inconclusive. Potency is the fitted concentration of half-maximal effect.

SMILES | GLS inhibitor | G9a block | JMJD2A Tudor | BAZ2B block | HP1b binding inh
COC(=O)c1ccc(NC(=S)NN2CCCCC2c2cccnc2)cc1 (stereo unspecified) | 19% | x | -13% | -5% | 46%
COc1ccc(Cc2nnc(N/N=C/c3ccc(Br)cc3)[nH]c2=O)cc1OC | 5% | x | -20% | u | 56%
CCCN(C(=O)Cn1ncc2c1-c1ccccc1OC2)c1cccc(C)c1 | -8% | -32%[59 µM] | -5% | -1% | 24%
CCOC(=O)c1ccc(NC(=O)C2CCN(C(=O)c3ccc(OC)c(OC)c3)CC2)cc1 | 12% | 3%[59 µM] | -10% | 5% | 14%
COc1ccc(C(=O)Nc2nncs2)cc1S(=O)(=O)N1CCOCC1 | 6% | 56µM* | -12% | 10% | 3%
CCCN1CCC(C(=O)NC(c2ccc(Cl)cc2)c2ccsc2)CC1 (stereo unspecified) | 1% | x | x | x | x
CCS(=O)(=O)n1nc(-c2ccc(Cl)cc2)nc1SCc1ccccc1 | 15% | 7.1µM* | 40µM* | 36% | 71%
Cc1cccc(N2CCN(C(=O)C3CCCN(S(=O)(=O)c4ccc(Br)s4)C3)CC2)c1C (stereo unspecified) | 1% | u | -5% | -18% | 34%
CC(C)(C)c1ccc(-c2nc(S(=O)(=O)c3ccccc3)c(N3CCOCC3)o2)cc1 | -6% | u | u | u | -12%
O=C(N[C@@H](Cc1ccccc1)c1nc2ccccc2[nH]1)c1cc([N+](=O)[O-])ccc1Cl | 4% | 10µM* | -14% | -31% | 16%
O=C1N/C(=C/c2ccc(N3CCCC3)cc2)C(=O)N1c1ccccc1 | -1% | -3%[59 µM] | -4% | -2% | 24%
C/C(=C\C(=O)c1cccnc1)Nc1ccc(C(=O)O)cc1 | x | 2.2µM* | u | u | 15%
CCOC(=O)c1c(NC(=O)C(C)Sc2cn(CCNC(=O)c3ccc(OC)c(OC)c3)c3ccccc23)sc2c1CCC2 (stereo unspecified) | -2% | u | u | -19% | 24%
CCN(c1cccc2ccccc12)S(=O)(=O)c1cccs1 | 0% | x | 6% | x | 24%
Cc1ccc2c(c1)C(c1ccccc1)N(C(=O)c1ccc(Br)cc1)CC(=O)N2 (stereo unspecified) | -6% | 6% | -34% | u | 22%
OCc1ccccc1CNCc1ccccc1 | -1% | 13%[59 µM] | -12% | 6% | 16%
Cc1ccc(CCNC(=O)c2sc3ncccc3c2-n2c(C)ccc2C)cc1 | -14% | -3%[59 µM] | -24% | 3% | 12%[57 µM]
CC1C(=O)N2CCCc3cc(S(=O)(=O)Nc4ccccc4C(N)=O)cc1c32 (stereo unspecified) | 2% | 45µM* | -10% | -1% | 11%
CCCN1C2=C(C(=O)CC(C)(C)C2)C(c2ccc(F)cc2)C2=C1c1ccccc1C2=O (stereo unspecified) | -3% | 11µM* | -30% | u | u
CC1=NN(c2ccccc2)C(=O)/C1=C\c1ccc(Br)s1 | u | 8.9µM* | 10µM* | 11µM* | u
COc1ccccc1C(=O)c1cn(CC(=O)Nc2ccccc2F)c2nc(C)ccc2c1=O | 0% | 1%[59 µM] | -26% | -5% | 14%
CCOC(=O)/C=C/C(=O)OCc1csc(CC(=O)Nc2ccccc2C)n1 | 3% | 29% | 0% | 50µM* | 50%
CN1CC(C(=O)O)Cc2c1ccc1ccccc21 (stereo unspecified) | 20% | 20µM* | -17% | -33% | 24%
CCN(CC)c1ccc(NC(=O)c2ccccc2OCC(=O)OC)cc1 | 34% | x | 20µM* | 32µM* | u
COc1ccccc1NC(=O)CSc1nnc(-c2ccccn2)o1 | 3% | 8% | -19% | -26% | 32%
SMILES | GLS inhibitor | G9a block | JMJD2A Tudor | BAZ2B block | HP1b binding inh
CC1(Cc2ccc(F)c(Cl)c2)C(=O)Nc2c(Cl)cccc21 (stereo unspecified) | -16% | x | x | x | x
CCc1cccc(NC(=O)Cn2nc3c4cc(F)ccc4n(Cc4cccc(C)c4)cc-3c2=O)c1 | -3% | 5%[59 µM] | 2% | -4% | 31%
CCOC(=O)c1cc2c(=O)n3ccccc3nc2n(CCCOC)c1=NC(=O)c1cccnc1 | x | 10µM* | x | 10% | x
COc1ccc(N(C(=O)/C=C\C(=O)Nc2ccc(C)cc2)C(C(=O)NCc2ccco2)c2ccc(C)cc2)cc1 (stereo unspecified) | -4% | 14µM* | u | -20% | 8%
COc1ccc(Cl)cc1NC(=O)Cn1c(=O)n(-c2ccc(C)cc2)c(=O)c2ccc(C(=O)NCc3ccccc3Cl)cc21 | 2% | 4%[59 µM] | -16% | x | 15%
COc1cc(/C=C2\SC(=O)N(CCN)C2=O)ccc1OS(=O)(=O)c1cc(C)ccc1C | u | 28µM* | 28µM* | u | u
CC(=O)NNC(=S)NC(=O)c1ccccc1 | 6% | 6.3µM* | 20µM* | 1% | 13%
COC(=O)c1ccc(/C=N/N2CCN(Cc3ccc(Cl)cc3)CC2)cc1 | 3% | -8% | -10% | -34% | 36%
O=c1[nH]cc(CCCc2ccccc2)c(=O)[nH]1 | -8% | x | x | x | x
Cc1ccc(Cl)c(OCCCN(C)Cc2ccccc2)c1 | -29% | 1.8µM* | 1.1µM* | 32µM* | 45µM*
Cc1c(C(=O)NCc2ccccc2Br)oc2c1-c1[nH]ncc1CC2 | -2% | -46%[59 µM] | 0% | -2% | 43%
COc1cc(/C=C2\SC(=S)N(NS(=O)(=O)c3ccccc3)C2=O)ccc1O | 6% | 40µM* | u | u | u
O=C(NCCOc1ccccc1)c1cc2ccccc2o1 | -12% | 18%[59 µM] | 18% | 3% | 48%
CN(C)C(CNC(=O)c1ccc(Br)cc1)c1ccco1 (stereo unspecified) | -7% | 4% | -5% | -17% | 26%
CCc1ccc2nc(N(Cc3cccnc3)C(=O)Cc3ccccc3)sc2c1 | -13% | -2%[59 µM] | -11% | -4% | 8%
COc1cc(NS(=O)(=O)c2ccc3c(c2)CC(=O)N3)cc(OC)c1OC | 6% | 0.35µM* | -23% | x | 14%
CN1CCN(S(=O)(=O)c2ccc(Nc3ccc(F)cc3)c([N+](=O)[O-])c2)CC1 | 2% | 56µM* | u | u | -26%
Cn1c(SCC(=O)Nc2ccc3nc(SCC(=O)N4CCCC4)sc3c2)nnc1-c1ccccc1 | -2% | u | u | 56µM* | 17%
Cc1ccc(F)cc1C(=O)N1CCCCC1c1cc(C(=O)Nc2cccc(C#N)c2)no1 (stereo unspecified) | 4% | x | x | x | x
Cc1c(OCC(=O)NC(Cc2ccc(Cl)cc2)C(=O)O)ccc2c1oc(=O)c1ccccc12 (stereo unspecified) | u | -1%[12.7 µM] | -30% | 56µM* | 14%
CCOc1ccc(-n2c(CCC(=O)O)ccc2-c2ccc(Br)cc2)cc1 | -5% | 10µM* | u | 40µM* | u
OC(COc1cccc2ccccc12)CN1CCOCC1 (stereo unspecified) | 1% | x | -8% | x | 21%
COc1ccc(OC)c(CNC(=O)c2cnc3c(C)cccn3c2=O)c1 | 3% | 5%[59 µM] | 3% | 4% | 27%
